# Assay results reported in PubChem BioAssay (EPA / NIEHS).
# “And” between values parts separate entries of the source, which are not always exact repeats. Identical values can stand only once. Results filed as inconclusive are left out. Some structures have more than one record in an assay (separate samples or runs), and their calls can disagree. The source made the active and inactive calls. How the source made its calls: active means hit-call score of the fitted dose curve at least 0.9, where 1 is the maximum; inconclusive means response in the unintended direction; inactive means score below 0.9.
# Test: CCTE_Shafer_MEA_dev_bursting_electrodes_number: CCTE's Neural Network Formation Assay for Number of Bursting Electrodes, Shafer Lab (AID 2284043)
# Description: CCTE_Shafer_MEA_dev assay is conducted using Axion Biosystems 48 well microelectrode array (MEA) plates and Maestro recording system. Each well of the MEA plate contains a grid of 16 microelectrodes embedded in the culture surface. Electrically active cells, such as neurons, can be cultured over the electrodes, and electrical activity in these cells can be recorded extracellularly. The spontaneous firing of neurons is captured from each electrode on a microsecond timescale providing both temporally and spatially precise data. […] The CCTE_Shafer_MEA_dev assay uses primary cultures of rat cortical neurons. Recordings are made on days post-plating 5, 7, 9 and 12. As these cultures mature over time, neural networks develop functional activity and form cohesive networks in which electrical activity can be highly coordinated. CCTE_Shafer_MEA_dev_bursting_electrodes_number is 1 of 19 assay components of the CCTE_Shafer_MEA_dev assay. It measures the number of electrodes in a well with a burst rate of at least 1 burst (temporally-clustered group of action potential firing) every 2 minutes during a recording in a microelectrode array (MEA) using Axion Biosystems Maestro 768 channel amplifier with the AxIS adaptive spike detector. To collapse across multiple recordings made on days post-plating 5, 7, 9 and 12, the trapezoidal area-under-the-curve of the component is calculated.Data from the assay component CCTE_Shafer_MEA_dev_bursting_electrodes_number was analyzed into 1 assay endpoint. This assay endpoint, CCTE_Shafer_MEA_dev_bursting_electrodes_number, was analyzed in the negative analysis fitting direction relative to DMSO as the negative control and baseline of activity. Using a type of functional reporter, gain or loss-of-signal activity can be used to understand electrical activity.
# On the day prior to culture, each well was coated thoroughly with 150 uL of 0.05% polyethyleneimine (PEI, Sigma Cat P3143) in 50 mM HEPES (Sigma Cat H7523) at a pH of 8. The plate was incubated at 37C for one hour. PEI was rinsed out with 500 uL of sterile water three times. Plates were stored at 4C until the day of culture. This culture was plated at a seeding density of 1.5 x 10^5 cells/well on a 48-well MEA plate, prepared as described above. Cells were administered via a 25 uL media/laminin ([…]; Sigma Cat L2020-1MG) drop directly onto the microelectrode array, as adding the cells with the laminin results in better attachment than pre-coating with laminin. After 2 hours, an additional 475 uL of cortical media was added and the cells returned to the incubator. Exposure starts at day 0 of plating and is continued over twelve days of network development until the experiment is terminated. Cells are fed with fresh medium on DIV 5 and 9, following the recordings on those days. The entire volume of media in the well is exchanged and any vehicle or compound treatment is renewed. Complete details are found in OP-NHEERL/ISTD/SBB/TJS/2015-03-r0 (available on request, email shafer.tim@epa.gov). Measurement of the electrical activity is non-invasive, and recordings can be made from the same plate over multiple different days of the culture. In cortical neurons, this allows for the measurement of extracellular action potentials over the period during which networks form in the MEA plate.
SMILES,outcome,AC50
O=S(=O)(O)C(F)(F)C(F)(F)C(F)(F)C(F)(F)C(F)(F)C(F)(F)F,inactive,–
Clc1ccc(C(c2ccccc2Cl)C(Cl)(Cl)Cl)cc1 (stereo not given),–,4.01 µM (active)
ClC1=C(Cl)[C@]2(Cl)[C@@H]3[C@@H]4C[C@@H]([C@H]5O[C@@H]45)[C@@H]3[C@@]1(Cl)C2(Cl)Cl,–,10.2 µM (active)
O=S(=O)(O)C(F)(F)C(F)(F)C(F)(F)C(F)(F)F,–,8.61 µM (active)
Oc1ccc(C(c2ccc(O)cc2)(C(F)(F)F)C(F)(F)F)cc1,inactive,16.7 µM (active)
CCOP(=S)(OCC)SCSC(C)(C)C,–,23.1 µM (active) and 16.5 µM (active)
C=CC(N)=O,inactive,–
CO/C=C(/C(=O)OC)c1ccccc1COc1cccc(C(F)(F)F)n1,–,203 nM (active) and 323 nM (active)
NS(=O)(=O)C(F)(F)C(F)(F)C(F)(F)C(F)(F)C(F)(F)C(F)(F)C(F)(F)C(F)(F)F,–,4.13 µM (active) and 1.93 µM (active)
ClC1=C(Cl)[C@]2(Cl)[C@@H]3[C@H]4C[C@H]([C@@H]5O[C@H]45)[C@@H]3[C@@]1(Cl)C2(Cl)Cl,inactive,–
ClC(Cl)=C(c1ccc(Cl)cc1)c1ccc(Cl)cc1,–,5.08 µM (active)
CCC(C)(c1ccc(O)cc1)c1ccc(O)cc1,–,3.23 µM (active)
c1cc2ccc3cccc4ccc(c1)c2c34,inactive,–
ClC1=C(Cl)[C@]2(Cl)[C@@H]3[C@@H](Cl)[C@H]4O[C@H]4[C@@H]3C1(Cl)C2(Cl)Cl,–,24.9 µM (active)
